Source: PubChem BioAssay
TEAD-YAP block – TEAD-YAP interaction inhibition, primary screen, TEAD-YAP interaction inhibitor project, luminescence, HEK-TIYL cells. TEAD-Gal4/YAP UAS-luciferase luminescence. inhibition, % at 9.12 µM. 640,000 tested, 1.4% active. AID 1259422, 2018; in the data active means inhibition above about 32%;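 further: 0% = median of test compound wells and 100% = reference inhibitor wells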
FBW7 activator – FBW7 E3 ligase activators, primary screen, biochemical, AlphaScreen, human; 650,000 tested, 0.13% active; F-box/WD repeat-containing protein 7 (Homo sapiens), Q969H0; AlphaScreen FBW7–phospho-cyclin E peptide binding, activator screen; normalized activity (activation), % at 26.1 µM; in the data active means normalized activity above about 1.9%;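 further: purified mutant Fbw7 with reduced substrate affinity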
GPR151 activ – activators of human GPR151, primary screen, cell-based, PathHunter beta-arrestin, luminescence; G-protein coupled receptor 151 (Homo sapiens), Q8TDV0; PathHunter beta-arrestin GPR151 cells; 650,000 tested, 1% active; activation, % at 11.2 µM; in the data active means activation above about 4.9%;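 further: 0% = median of compound wells and 100% = cells with positive control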
MITF primary – MITF inhibitors, primary screen, biochemical, AlphaScreen, human; Microphthalmia-associated transcription factor (Homo sapiens), O75030; AlphaScreen MITF homodimerization, bead proximity signal; inhibition, % at 2.6 µM; 650,000 tested, 0.91% active; AID 1259374, 2018; in the data active means inhibition above about 50%;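 further: 0% = vehicle wells with protein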
GPR151 confirm – GPR151 activators, triplicate retest, confirmation, cell-based, PathHunter beta-arrestin, luminescence. GPR151 PathHunter beta-arrestin cells, 90 min; % of EA-reagent control over plate median. shares compounds with GPR151 activ. 6,700 tested, under 10 active. activation, % at 11.2 µM;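 active means mean percent activation across replicates above the confirmation screen cutoff of 4.91%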
GPR119 counter – GPR119 activators in beta-arrestin cells, counter-screen for GPR151 activator project, cell-based, PathHunter beta-arrestin, luminescence, triplicate; activation, % at 11.2 µM; AID 1508611, 2020; shares compounds with GPR151 activ; 6,700 tested, 0.3% active; 90 min; 0 = compound-well median, 100 = enzyme-acceptor control;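 active means mean percent activation in the counterscreen above 29.09%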;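 further: counterscreen on off-target GPR119 to flag nonselective hits from the GPR151 activator screen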
Target sequence (Q8TDV5 whole entry, looked up): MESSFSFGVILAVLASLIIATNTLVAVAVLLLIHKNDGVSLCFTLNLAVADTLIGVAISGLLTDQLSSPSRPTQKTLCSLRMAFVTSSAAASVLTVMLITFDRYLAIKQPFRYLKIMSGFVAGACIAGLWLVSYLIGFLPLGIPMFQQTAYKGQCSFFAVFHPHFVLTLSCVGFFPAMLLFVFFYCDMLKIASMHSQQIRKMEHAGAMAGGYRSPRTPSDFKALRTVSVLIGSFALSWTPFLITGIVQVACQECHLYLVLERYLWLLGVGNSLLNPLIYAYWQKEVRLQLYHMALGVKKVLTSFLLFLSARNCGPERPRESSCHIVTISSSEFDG
Active calls of the source: *; . = no result shown. Most compounds without a hit are left out; they make up all but 3.4% or so of the library.

SMILES | TEAD-YAP block | FBW7 activator | GPR151 activ | MITF primary | GPR151 confirm | GPR119 counter
COc1ccc(N2CCN(C/C=C/c3ccccc3[N+](=O)[O-])CC2)cc1 | 3 | 0 | 0 | 15 | . | .
COc1cc(C#N)ccc1OCC(=O)N(C)Cc1ccc(F)cc1 | -11 | 0 | 8.0* | -15 | 1 | -8
CC12CCc3ccccc3C1(C)OC(=O)O2 (stereo not given) | 12 | 0 | -1 | 5 | . | .
N/C(=N\N=C\c1ccc2c(c1)OCO2)SC1CC(=O)N(c2ccc(C(=O)O)cc2)C1=O (stereo not given) | 6 | 0 | 1 | 15 | . | .
COC(=O)c1c[nH]n2c(NC3CCC(C)CC3)c(-c3ccc(OC)c(OC)c3)nc12 (stereo not given) | -4 | 0 | 0 | 7 | . | .
COc1ccc2nc(NC(=O)C3c4ccccc4C(=O)N(C)C3c3ccc(OC)c(OC)c3)sc2c1 (stereo not given) | 7 | 0 | 1 | 0 | . | .
COc1cccc(-c2cc(CC(=O)NCCC3=CCCCC3)no2)c1 | -17 | 0 | 6.1* | -7 | -1 | -4
CC(C)CN1CCN(Cc2nc3ccccc3n2C)CC1CCO (stereo not given) | 2 | 0 | 2 | -1 | . | .
CCCCNC(=O)c1cccc(-n2c(=S)[nH]c3cc(Cl)ccc3c2=O)c1 | 5 | 0 | 0 | 13 | . | .
COC(=O)C1=CN(C2CC2)C=C(C(=O)OC)C1c1cccc(O)c1 | 10 | 0 | 2 | -17 | . | .
Cc1ccc(C(=O)N/C(=C/c2ccco2)C(=O)Nc2ccc(C)cc2C)cc1 | -5 | 0 | 5.1* | 25 | -1 | -10
O=C(Nc1nc2c(s1)CCCC2)C1CN(c2nc3ccccc3s2)C1 | -17 | 0 | 9.8* | 3 | 0 | -1
Clc1ccc(-c2nnc3n2N=C(c2ccccc2)CS3)cc1 | 3 | 0 | -1 | 6 | . | .
O=C1CC(C(=O)NCC2Cc3cccc(-c4cnccn4)c3O2)c2ccccc21 (stereo not given) | 7 | 0 | -1 | 2 | . | .
O=C(N[C@H]1C[C@H]2C(=O)N[C@@H](Cc3ccc(Cl)cc3)C(=O)N2C1)OCc1ccccc1 | 13 | 0 | 0 | 8 | . | .
O=C(NCc1ccccc1)c1ccnc(-c2ccc3[nH]ccc3c2)c1 | -9 | 0 | -1 | 31 | . | .
Cc1ccccc1-c1nnc2n1N=C(c1ccc(Cl)cc1)CS2 | 3 | 0 | 6.6* | 4 | 0 | 5
COc1ccc(-c2noc(CN3CCN(c4ccc(F)cc4)CC3)n2)c(OC)c1OC | 0 | 0 | 6.5* | 11 | 0 | -9
CC(C)C(C(=O)NC(C)(C)C)N(Cc1ccco1)C(=O)CNS(=O)(=O)c1ccccc1 (stereo not given) | 9 | 0 | 1 | 13 | . | .
O=C1CCCN1CCn1cnc2c(NCc3cccc(C(F)(F)F)c3)nc(Nc3ccc(N4CCOCC4)cc3)nc21 | -5 | 0 | 5.6* | 4 | 2 | 3
CCCS(=O)(=O)N1CC(=O)N(c2ccccc2OC)C(C)(C(=O)NC2CCCC2)C1 (stereo not given) | -2 | 0 | 6.0* | 4 | 0 | -11
O=C(CSc1nc2ccccc2c(=O)[nH]1)N1CCc2ccccc2C1 | -2 | 0 | 0 | 15 | . | .
CCC(C)NCCOc1ccccc1I (stereo not given) | 8 | 0 | 5.4* | 23 | 0 | 4
CCOC(=O)C1=C(C)NC2=C(C(=O)CC(c3ccc(Cl)cc3)C2)C1c1cccc(OC)c1OC (stereo not given) | 7 | 1 | 21* | 6 | -1 | -8
COc1cc([N+](=O)[O-])cc2c1NC(c1cccnc1)C1CC=CC21 (stereo not given) | 0 | 0 | 5.2* | 7 | 0 | -7
SMILES | TEAD-YAP block | FBW7 activator | GPR151 activ | MITF primary | GPR151 confirm | GPR119 counter
CCCC(=O)Nc1ccc(NC(=O)c2ccc(I)cc2)cc1 | 1 | 0 | 10.0* | -3 | 1 | -4
Fc1ccccc1-c1nn2c(Cc3ccccc3)nnc2s1 | 4 | 0 | 8.2* | -3 | 0 | -2
COc1ccc(CN2C(=O)[C@H]3CCCN3C(=O)c3ccccc32)cc1 | 2 | 0 | 0 | 12 | . | .
CC1=CCC2C(=O)N(Cc3ccccc3)C(=O)C2C1 (stereo not given) | 1 | 0 | 1 | -34 | . | .
COCCNC(=O)c1ccc(CNC(=O)c2ccc3c(c2)OCO3)cc1 | -8 | 0 | -1 | 9 | . | .
COc1ccccc1CNC(=O)c1ccc(CNc2c(N3CCCC3)c(=O)c2=O)cc1 | 5 | 0 | 4.9* | 10 | -1 | -13
N#CC1=C(N)Oc2cc(O)ccc2C1C1CC=CCC1 (stereo not given) | 13 | 0 | 5.4* | 7 | 0 | 2
Cc1ccc(CN2CCN(Cc3nc4ccccc4n3C)CC2CCO)cc1 (stereo not given) | -2 | 0 | 19* | 14 | 0 | 2
C/C(CCc1ccc2c(c1)OCO2)=N\N=C(/N)SC1CC(=O)N(c2ccccc2)C1=O (stereo not given) | -4 | 0 | 6.1* | 13 | 0 | -13
CCCS(=O)(=O)N1CC(=O)N(c2ccccc2CC)C(C)(C(=O)NC2CCCCC2)C1 (stereo not given) | -1 | 0 | 0 | 8 | . | .
CC(C)(C)OC(=O)C(Cl)(C(=O)OC(C)(C)C)c1ncc([N+](=O)[O-])cc1[N+](=O)[O-] | 55* | 0 | 14* | 5 | 0 | 13
CC12CC3CC(C)(C1)CC(CNC(=O)COc1ccccc1)(C3)C2 | 9 | 0 | 2 | 4 | . | .
O=C(c1cccc(F)c1)N(CCCN1CCOCC1)c1nc(-c2ccccc2)cs1 | -24 | 0 | 1 | 4 | . | .
O=C(CSc1nnc(-c2cccnc2)o1)c1ccc2ccccc2c1 | -2 | 0 | 0 | 0 | . | .
CC(C)N1C(=O)S/C(=C/c2ccc(N(C)C)cc2)C1=O | -35 | 0 | 0 | -5 | . | .
COc1ccc(N2CCN(C3CC(=O)N(c4ccc(C(=O)O)cc4)C3=O)CC2)cc1 (stereo not given) | 5 | 0 | 6.0* | 13 | 0 | 4
COC(=O)c1cccc(NC(=O)C(CCSC)NC(N)=O)c1 (stereo not given) | -6 | 0 | -1 | 1 | . | .
Cc1ccc(C(=O)N/C(=C\c2ccco2)C(=O)Nc2ccccc2)cc1C | -10 | 0 | 5.6* | 0 | 0 | -5
